The values that follow come from the supplement of paper PMC5940239.

Molecules are shown by their SMILES.

In the experiment the test system is Madurella mycetomatis MM55. Briefly: percent growth relative to solvent control; higher = less inhibition, active = 20 or less. The conditions noted are these: 100 µM; 7 days.
Consider `O=C(c1ccco1)N(CCCn1ccnc1)c1nc2c(Cl)cccc2s1`, for which the percent growth is 3.24% (active).
As to `O=C(Nc1ccc(N2CCNCC2)nc1)c1oc(-c2ccccc2)nc1C(F)(F)F`, the percent growth was -3.61% (active).
As for `O=C1COCc2ccc(Br)cc2N1Cc1ccc(C(F)(F)F)cc1`, the figure is 9.1% (active); as for `CN1CCC(NCc2cccc(-c3ccc(S(=O)(=O)NCc4ccccc4)cc3)c2)CC1`, 3.47% (active); as for `COc1ccccc1CNC(=O)c1cc(C2CC2)nc2c1cnn2C(C)C`, -2.92% (active).
As for `O=C(c1cc2ccccc2o1)N1CCN(Cc2ccc3c(c2)OCO3)CC1`, the figure is 3.51% (active).
On to `CNCCC(Oc1ccc(C(F)(F)F)cc1)c1ccccc1` (stereo not drawn), for which the percent growth is 1.78% (active).
`CC(C)=CCC/C(C)=C\CNCCNC1C2CC3CC(C2)CC1C3` (stereo not drawn): the percent growth is 2.78% (active).
Under `Cc1ncc(-c2ccnc(Nc3ccc(S(C)(=O)=O)cc3)n2)n1C(C)C` stands 6.23% (active); under `COc1cccc(-n2nnnc2S(C)(=O)=O)c1`, 1.2% (active); under `CCC(Sc1nc2ccccc2o1)C(=O)Nc1nccs1` (stereo not drawn), 0.757% (active).
With `O=C(Nc1ccc(N2CCNCC2)cc1)c1ccn2ncc(-c3cccc(Cl)c3)c2n1`, the percent growth is 8.12% (active).
As for `c1ccc(Oc2ccc(-c3cc(N4CCNCC4)[nH]n3)cc2)cc1`, the figure is 0.718% (active).
For the compound `O=C(c1ccc(F)cc1)N(CCNc1ccccc1)c1ccccc1`, the percent growth was 6.35% (active).
Under `CNC(=O)c1nn(C)c2c1C(C)(C)Cc1cnc(Nc3ccc(N4CCN(C)CC4)cc3)nc1-2` stands 0.489% (active); under `Cc1ccc(NC(=O)CC2COc3ccccc3O2)cc1Cl` (stereo not drawn), 1.24% (active); under `Cc1cc(C)n(-c2ccc(NC(=O)C3CCN(Cc4cnc(C)s4)CC3)cc2)n1`, 1.64% (active).
Regarding `Cc1cc(OCC(=O)NCc2ccccc2)c2cc(Br)ccc2n1`, the percent growth is 15.1% (active).
Under `Cc1ccc2[nH]c(C3CCCNC3)c(-c3ccncc3)c2c1` (stereo not drawn) stands 0.356% (active); under `COc1cncc(-c2cncc(N3CCN(c4ccncc4)CC3)n2)c1`, -0.286% (active); under `Cc1nn(C(=O)Nc2cccc(C(F)(F)F)c2)c(C)c1Sc1ncccn1`, 1.34% (active).
For the compound `O=C(NCCc1ccccc1)c1cc(-c2cccnc2)cnc1NCC1CC1`, the percent growth is 1.69% (active).
As for `CN(C)c1cc(NC(=O)Nc2ccccc2)c2ccccc2n1`, the figure is 8.07% (active).
As for `COc1ccc(OC(C)C(=O)Nc2ccc(Cl)cc2C)cc1` (stereo not drawn), the percent growth is 0.806% (active).
Under `COc1cc(C2=NCCN2)cc2cc(-c3ccc(C4=NCCN4)cc3)oc12` stands -1.77% (active); under `COC(=O)C1=C(C)NC(C)=C(C(=O)OC(C)C)C1c1cccc2nonc12` (stereo not drawn), -1.92% (active); under `O[C@@H](c1cc(C(F)(F)F)nc2c(C(F)(F)F)cccc12)[C@H]1CCCCN1`, -1.36% (active).
As for `CC(C)(C(=O)Nc1ccc(F)cc1)n1cc(-c2ccccc2F)cn1`, the figure is 6.9% (active).
As for `Cc1cccc(Cn2ccc(NC(=O)c3ccc4c(c3)OCO4)n2)c1`, the figure is -0.936% (active).
As to `OCc1ccc(-c2cncc(Nc3cccc(Cl)c3)c2)cc1`, the percent growth is 7.76% (active).
As for `O=C(COc1cccc(F)c1)Nc1nc(-c2ccccn2)cs1`, the figure is 0.599% (active); as for `CC(C)n1nc(-c2cc3c(Cl)cccc3[nH]2)c2c(N)ncnc21`, -3.21% (active); as for `N=C(N)Nc1ccc(-c2ccc(-c3ccc(N=C(N)N)c(Cl)c3)o2)cc1Cl`, -8.11% (active).
Consider `O=C(NC1CC1)c1ccc(N2CCOc3ccc(Cl)cc32)s1`, for which the percent growth was -2.78% (active).
Under `CCN(CC)CCCCCCNc1cc(OC)cc2c(C)ccnc12` stands -1.36% (active); under `Cc1[nH]c2ccccc2c1C(c1cccs1)N1CCN(C)CC1` (stereo not drawn), 4.92% (active).
In the case of `COc1ccc(-c2cc(NC(=O)c3ccc(F)cc3Cl)ccc2OC)cc1`, the percent growth was 19.5% (active).
As for `O=C(Nc1nnc(-c2ccc(Cl)cc2)o1)c1cccc(C(F)(F)F)c1`, the percent growth was 3.76% (active).
